Data taken from the supplement of paper PMC12067926.

Each compound was assayed on Carnobacterium 1 (Carnobacterium gallinarum) (assay: relative growth (AUC of 72 h growth curve relative to DMSO control, dAUC) (ratio); higher = more growth (less inhibition), active = hit call of the paper). Conditions: 20 µM;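 active = growth AUC significantly below the DMSO wells by Dunnett test; inactive = the rest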.
Method: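 Environmental bacterial isolates (Iceland stream sediment and Silwood Park soil) and whole stream-sediment communities were grown in LB from a 1:100 dilution with each pesticide at 20 µM (1% DMSO). A600 was read hourly for 72 h and the area under a spline-fitted growth curve (AUC) was computed. dAUC is the mean AUC of 3 biological replicates divided by the mean AUC of the DMSO controls. Significance was tested by Dunnett's test against the DMSO control.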

Row | SMILES | relative growth
1 | COCC(=O)N(c1c(C)cccc1C)C(C)C(=O)OC (stereo not given) | 1.13 (inactive)
2 | CC[C@H](C)C1O[C@]2(C=C[C@@H]1C)C[C@@H]1C[C@@H](C/C=C(\C)[C@@H](O[C@H]3C[C@H](OC)[C@@H](O[C@H]4C[C@H](OC)[C@H](NC)[C@H](C)O4)[C@H](C)O3)[C@@H](C)/C=C/C=C3\CO[C@@H]4[C@H](O)C(C)=C[C@@H](C(=O)O1)[C@]34O)O2 (stereo not given in full) | 0.609 (inactive)
3 | O=C(O)CNCP(=O)(O)O | 1.13 (inactive)
4 | COCC(C)N(C(=O)CCl)c1c(C)csc1C (stereo not given) | 0.859 (inactive)
5 | CCOc1cc(Oc2ccc(C(F)(F)F)cc2Cl)ccc1[N+](=O)[O-] | 0.874 (inactive)
6 | C[N+](C)(C)CCCl | 1.05 (inactive)
7 | O=C1c2ccccc2C(=O)N1SC(Cl)(Cl)Cl | 1.03 (inactive)
8 | CS(=O)(=O)NC(=O)c1cc(Oc2ccc(C(F)(F)F)cc2Cl)ccc1[N+](=O)[O-] | 0.908 (inactive)
9 | CC(C)NC(=O)N1CC(=O)N(c2cc(Cl)cc(Cl)c2)C1=O | 1.02 (inactive)
10 | CNC(=O)c1cc(Cl)cc(C)c1NC(=O)c1cc(Br)nn1-c1ncccc1Cl | 1.24 (inactive)
11 | CC1(C)[C@H](/C=C(\Cl)C(F)(F)F)[C@@H]1C(=O)OC(C#N)c1cccc(Oc2ccccc2)c1 (stereo not given in full) | 1.38 (inactive)
12 | CNC(=O)CSP(=S)(OC)OC | 0.894 (inactive)
13 | COC(=O)N(OC)c1ccccc1COc1ccn(-c2ccc(Cl)cc2)n1 | 1.36 (inactive)
14 | CCOCn1c(-c2ccc(Cl)cc2)c(C#N)c(Br)c1C(F)(F)F | 1.16 (inactive)
15 | CC1(C)CON(Cc2ccccc2Cl)C1=O | 0.914 (inactive)
16 | COc1ccc(-c2ccccc2)cc1NNC(=O)OC(C)C | 0.828 (inactive)
17 | CNC(=O)/C=C(\C)OP(=O)(OC)OC | 0.926 (inactive)
18 | ClC1C(Cl)C(Cl)C(Cl)C(Cl)C1Cl (stereo not given) | 0.955 (inactive)
19 | Nc1c(Cl)c(F)nc(OCC(=O)O)c1Cl | 1.23 (inactive)
20 | O=C(NC(=O)c1c(F)cccc1F)Nc1ccc(Cl)cc1 | 0.911 (inactive)

Row | SMILES | relative growth
21 | COc1cc(OC)nc(NC(=O)NS(=O)(=O)c2ncccc2C(=O)N(C)C)n1 | 1.09 (inactive)
22 | CC(C)(C)C(O)(CCc1ccc(Cl)cc1)Cn1cncn1 (stereo not given) | 0.864 (inactive)
23 | CCc1cccc(C)c1N(C(=O)CCl)[C@@H](C)COC | 1.04 (inactive)
24 | COP(=S)(OC)SCN1C(=O)c2ccccc2C1=O | 1.04 (inactive)
25 | Oc1ccccc1-c1ccccc1 | 0.744 (inactive)
26 | CCC(C)c1ccccc1OC(=O)NC (stereo not given) | 1.11 (inactive)
27 | CCNc1nc(Cl)nc(NC(C)C)n1 | 1.18 (inactive)
28 | CC(C)CC(C)c1sccc1NC(=O)c1cn(C)nc1C(F)(F)F (stereo not given) | 0.721 (inactive)
29 | COP(=O)(OC)OC=C(Cl)Cl | 0.961 (inactive)
30 | CCNC(=O)NC(=O)/C(C#N)=N/OC | 0.965 (inactive)
31 | COC(=O)Nc1nc2ccccc2[nH]1 | 1.1 (inactive)
32 | CC1=NNC(=O)N(/N=C/c2cccnc2)C1 | 1.3 (inactive)
33 | O=C(Nc1ccccc1-c1ccc(Cl)cc1)c1cccnc1Cl | 0.968 (inactive)
34 | CC1(C)C(C=C(Cl)Cl)C1C(=O)OCc1cccc(Oc2ccccc2)c1 (stereo not given) | 0.871 (inactive)
35 | CO/C=C(/C(=O)OC)c1ccccc1Oc1cc(Oc2ccccc2C#N)ncn1 | 1.27 (inactive)
36 | CC1COC(Cn2cncn2)(c2ccc(Oc3ccc(Cl)cc3)cc2Cl)O1 (stereo not given) | 1.19 (inactive)
37 | O=C(NC(=O)c1c(F)cccc1F)Nc1ccc(OC(F)(F)C(F)OC(F)(F)F)c(Cl)c1 (stereo not given) | 0.745 (inactive)
38 | CC(C)N(C)S(=O)(=O)NC(=O)c1cc(-n2c(=O)cc(C(F)(F)F)n(C)c2=O)c(F)cc1Cl | 1.22 (inactive)
39 | CC(Oc1ccc(Oc2ncc(C(F)(F)F)cc2Cl)cc1)C(=O)O (stereo not given) | 1.23 (inactive)
40 | CC[C@H](C)[C@H]1O[C@]2(C=C[C@@H]1C)C[C@@H]1C[C@@H](C/C=C(\C)[C@@H](O[C@H]3C[C@H](OC)[C@@H](O[C@H]4C[C@H](OC)[C@@H](O)[C@H](C)O4)[C@H](C)O3)[C@@H](C)/C=C/C=C3\CO[C@@H]4[C@H](O)C(C)=C[C@@H](C(=O)O1)[C@]34O)O2.CO[C@H]1C[C@H](O[C@H]2[C@H](C)O[C@@H](O[C@@H]3/C(C)=C/C[C@@H]4C[C@@H](C[C@]5(C=C[C@H](C)[C@@H](C(C)C)O5)O4)OC(=O)[C@@H]4C=C(C)[C@@H](O)[C@H]5OC/C(=C\C=C\[C@@H]3C)[C@]54O)C[C@@H]2OC)O[C@@H](C)[C@@H]1O | 0.726 (inactive)
